Compound activity from PubChem.
Many of the other results were omitted from the sample, so hits are more common in it than they were.
12-LOX inh: blocks human arachidonate 12S-lipoxygenase. P18054. purified 12hLO, xylenol orange hydroperoxide absorbance. Potency, µM (titrated, usually from 108 µM), hits mostly inhibitors. 580,000 compounds, 1.1% hits. AID 1671190
Target sequence (P18054 whole entry, looked up): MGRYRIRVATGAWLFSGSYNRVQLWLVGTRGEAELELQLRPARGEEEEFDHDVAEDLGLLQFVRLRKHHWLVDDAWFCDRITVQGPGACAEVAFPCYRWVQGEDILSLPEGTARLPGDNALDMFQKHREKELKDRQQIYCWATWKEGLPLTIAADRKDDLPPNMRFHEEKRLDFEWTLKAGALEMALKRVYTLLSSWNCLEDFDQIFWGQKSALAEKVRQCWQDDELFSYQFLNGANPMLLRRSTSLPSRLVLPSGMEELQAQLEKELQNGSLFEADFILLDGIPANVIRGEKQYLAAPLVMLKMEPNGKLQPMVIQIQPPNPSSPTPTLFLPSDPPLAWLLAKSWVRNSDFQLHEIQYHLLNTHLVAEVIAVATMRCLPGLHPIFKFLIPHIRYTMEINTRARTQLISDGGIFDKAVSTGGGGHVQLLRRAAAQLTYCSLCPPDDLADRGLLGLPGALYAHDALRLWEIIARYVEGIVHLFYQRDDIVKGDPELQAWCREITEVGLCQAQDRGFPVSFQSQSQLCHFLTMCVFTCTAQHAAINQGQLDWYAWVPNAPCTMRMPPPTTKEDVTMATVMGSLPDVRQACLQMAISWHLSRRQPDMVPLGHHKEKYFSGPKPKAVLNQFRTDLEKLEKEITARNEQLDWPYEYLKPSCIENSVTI
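Purified human 12hLO at 150 nM in 25 mM Hepes, 0.01% Triton X-100, pH 7.0, preincubated 15 min at room temperature with compound. Reaction started with 40 uM arachidonic acid, 30 min at room temperature. Hydroperoxide measured by Fe-xylenol orange, 573/405 nm absorbance ratio.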
TDP1 cell CPT: DT40-hTDP1 cell growth loss with CPT | Potency, µM (series often up to 46.2 µM), hits mostly inhibitors | AID 686979 | 420,000 compounds, 12% hits | chicken DT40 Tdp1-/-;hTDP1 cells + 20 nM CPT, ATP luminescence, 48 h; note: nearly all actives have a fitted effect of over 55% in size
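Chicken DT40 Tdp1-/- cells complemented with human TDP1, 400 cells/well, exposed to compounds plus 20 nM camptothecin for at least 48 h at 37 C; viability read as ATP content by CellTiter-Glo luminescence.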
HT1080NT lethal: kills 2HG-producing HT-1080-NT fibrosarcoma cells; HT-1080-NT fibrosarcoma viability, CellTiter-Glo ATP luminescence, 48 h; Potency, µM (highest dose often 46.1 µM), hits mostly cytotoxic; 360,000 compounds, 1.6% hits; AID 686970;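 note: NT is the 2HG producing partner of a matched IDH1 knockdown line; nearly all actives have a fitted effect of over 55% in size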
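HT-1080-NT; 750 cells/well; 5% FBS RPMI; 48 h compound, 37 degrees C; CellTiter-Glo luminescence; curve fitting and curve-class assignment.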
IL1B secr inh: inflammasome signaling inhibition, IL-1 beta readout. THP-1 LPS/ATP IL-1B secretion, AlphaLISA, 16 h; active compounds read low. activity change, % at 57.5 µM. 360,000 compounds, 4.7% hits; in the data active = activity change below about -50%; inconclusive = mostly about -30% to -49%
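Secreted IL-1B measured by AlphaLISA bead assay after 16 h compound exposure of THP-1 cells; compounds (final up to 57.5 uM) added 1 h before LPS (250 ng/mL) and ATP (1.25 mM) stimulation; lower signal means less secretion.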
HT1080 IDH1KD tx: toxicity to HT-1080 IDH1 knockdown cells (counter line); HT-1080 IDH1 knockdown viability, ATP luminescence, 48 h; AID 686971; 360,000 compounds, 2% hits; Potency, µM (doses to about 46.1 µM), actives largely listed as cytotoxic
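Knockdown cells (IDH1KD HT-1080) received compounds 2 h after plating at 750 cells/well and were kept 48 h at 37 °C in 5% FBS RPMI. A CellTiter-Glo luminescence read gave % activity for curve fitting.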
TDP1 cell noCPT: qHTS for Inhibitors of human tyrosyl-DNA phosphodiesterase 1 (TDP1): qHTS in cells in absence of CPT; 420,000 compounds, 15% hits; DT40 Tdp1-/- hTDP1 cells, no CPT, ATP luminescence, 48 h; Potency, µM (titrated, usually from 46.2 µM), most hits filed as inhibitors; AID 686978, 2013; note: nearly all actives have a fitted effect of over 55% in size
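Luminescent ATP content (CellTiter-Glo) served as the growth readout. Knockout chicken DT40 cells expressing human TDP1 were exposed to compounds without camptothecin for a minimum 48 hr at 37 °C.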
Numbers stand for hits; . = inactive; ? = inconclusive; / = no result given; [ ] = another dose, or the depositor's remark. Unless noted, calls come from the whole dose curve; as a rule, active = well fitted curve in the direction sought with a large enough effect; inconclusive = small, poorly fitted or top-dose-only effect, or another doubt; inactive = no such curve, though single readings can be large; an effect the other way counts as inactive or inconclusive.

SMILES | 12-LOX inh | TDP1 cell CPT | HT1080NT lethal | IL1B secr inh | HT1080 IDH1KD tx | TDP1 cell noCPT
O=C(CCCCn1c(=O)c2ccccc2n(CC(=O)Nc2ccc(F)cc2)c1=O)NCc1ccco1 | . | 9.2µM | . | . | .[9.24 µM] | ?
C[C@]12c3[nH]c4cc(-c5ccco5)ccc4c3CCN1C(=O)[C@@H](CC(=O)NCCC1=CCCCC1)C[C@@H]2C(=O)N1CCOCC1 | / | 16µM | . | . | . | 21µM
CCCC(c1nnnn1Cc1ccc(OC)cc1)N1CCC(C(N)=O)CC1 (stereo not drawn) | ? | . | . | . | . | .
Cc1ccc2nc(/C(C#N)=C/c3ccc(-c4ccccc4C(=O)O)o3)[nH]c2c1 | ? | . | . | . | . | .
CCC(O)(c1ccccc1)C(CN1CCOCC1)c1ccccc1 (stereo not drawn) | ? | ? | . | . | . | .
COc1ccccc1-c1cncnc1NCc1cccnc1 | . | . | / | / | / | .
COc1cc(SC#N)ccc1N=Cc1c(C)[nH]n(-c2ccc(Cl)cc2)c1=O | . | 2.6µM | . | ? | . | 3.7µM
Cc1ccc(S(=O)(=O)NC(=O)C2(C)CCN2C(=O)Cc2cccs2)nc1 (stereo not drawn) | . | . | . | . | . | .
CN(C)c1ccc(CNC(=O)C2CCN(Cc3cc4ccccc4n3Cc3ccccc3)CC2)cc1 | . | 16µM | / | / | / | 13µM
CCC1CN2CCc3cc(OC)c(OC)cc3C2CC1CC1c2cc(OC)c(OC)cc2CCN1C(=O)C(Cc1c[nH]c2ccccc12)NC(=O)OC(C)(C)C (stereo not drawn) | . | 6.51µM | . | . | . | 5.8µM
O=C(CSc1ncccc1-c1nc2ccccc2[nH]1)N1CCN(c2ccccc2F)CC1 | ? | 16.4µM | . | . | . | ?
CCCCCCCCCC[n+]1cccc2c3ccccc3ccc21 | . | 0.326µM | 4.11µM | . | 2.31µM | 0.146µM
CCn1ncc(C2=NOC(C(=O)Nc3c(C)n(C)n(-c4ccccc4)c3=O)C2)c1C (stereo not drawn) | . | . | . | . | . | .
C#CCNC(=O)C[C@@H]1C[C@@]2(C(=O)OC)CCCCC=C2N(CCC2=CCCCC2)C1=O | . | ? | . | . | . | 18.4µM
N#CCCN(C(=O)COC(=O)COc1ccccc1Cc1ccccc1)c1ccccc1 | . | . | . | . | . | .
Cc1cc(=O)oc2cc(OCC(=O)c3cccc4ccccc34)ccc12 | . | / | / | / | / | /
N#CC1=C(N)Oc2n[nH]c(-c3ccccc3)c2C1c1ccsc1 (stereo not drawn) | . | ? | . | . | . | 11.6µM
CNC(=O)C1Cc2c(-c3cccc(F)c3)ccnc2O1 (stereo not drawn) | . | . | . | . | . | .
O=C(N1CCOCC1)N1CCN(c2nc(-c3ccc(F)cc3)cs2)CC1 | . | ? | . | . | . | 16µM
COc1ccc(-c2cn[nH]c2-c2ccc(OCc3ccccc3)cc2O)cc1 | ? | ? | . | -99 | ? | ?
COC(=O)/C(=C\Nc1ccc(Cl)cc1Cl)NC(=O)c1ccccc1 | . | . | . | . | . | ?
CCN(CC)c1ccc(CNc2ccc3c(c2)ncn3CC)cc1 | . | ? | . | -96 | . | .
Cc1ccn2cc(-c3ccc(O)c(O)c3)nc2c1 | ? | 16µM | . | . | . | 9.2µM
Clc1nc(NCc2cccs2)c2[nH]cnc2n1 | / | 13µM | / | / | / | 11µM
Cc1c(C(=O)Nc2nc(-c3ccc(F)cc3)ns2)oc2ccc(Br)cc12 | . | . | / | / | / | .
SMILES | 12-LOX inh | TDP1 cell CPT | HT1080NT lethal | IL1B secr inh | HT1080 IDH1KD tx | TDP1 cell noCPT
CC(C)CNC(=O)CSc1ccc2ccccc2n1 | . | / | / | / | / | /
CCc1ccc(-c2cc(C)no2)cc1S(=O)(=O)N1CCN(c2ccccn2)CC1 | . | ? | ? | . | . | ?
CC(C)Cn1c(N)c(C(=O)COC(=O)c2ccc3ccccc3n2)c(=O)n(C)c1=O | . | 16µM | . | . | . | 16µM
CCN(CC)S(=O)(=O)c1cccc(C(=O)NCCc2ccccc2)c1 | . | ? | . | . | . | ?
CCOC(=O)[C@]12Cc3c(cc(OC)c(OC)c3OC)[C@H]1N(C1CCCCC1)C(=O)c1cc(OC)ccc12 | ? | 9.2µM | 12µM | -118 | 12µM | 9.2µM
CCCc1nc2sc3c(SCC(=O)NCc4ccco4)ncnc3c2c2c1CCC2 | . | ? | . | . | . | 18µM
